Reference: the OligoGym collection

These sequences were tested against CBWD1 (assay: pooled miR-30 sensor sort-seq; sequence = guide strand). Conditions: shRNA.

| Sequence | sensor-assay potency score (higher = more potent) |
| --- | --- |
| TTGTCTAGTAGCTTCATTGATA | -0.639 |
| TACATCTTCTTCTGGAACCAGG | -0.734 |
| TTCTTCTGGAACCAGGTCTGTT | -0.933 |

Each sequence was assayed against CBWD2 in the same assay as above. Conditions: shRNA.

| Sequence | sensor-assay potency score (higher = more potent) |
| --- | --- |
| TATTTTGAATCCACTATAGTTA | -0.411 |
| TTTATGGATCTAATTGTCGCTC | -0.0827 |
| TTATGGATCTAATTGTCGCTCT | 0.237 |

What follows are sequences tested against CBWD3 in the same assay as above. Conditions: shRNA.

| Sequence | sensor-assay potency score (higher = more potent) |
| --- | --- |
| TTACATCTTCTTCTGGAACCAG | 0.201 |
| TTTATGGATCTAATTGTCGTTC | -0.438 |
| TCTTCTGGAACCAAGTCTGTTT | -0.303 |
| TTGTCGTTCTTAATTTCTTTAC | -1.76 |
| TATTATCCAATCCTTTTGATAA | -1.72 |
| TACATCTTCTTCTGGAACCAAG | -0.337 |
| TTATTATCCAATCCTTTTGATA | -1.04 |
| TTATCCAATCCTTTTGATAAGA | -1.37 |
| TTTATTATCCAATCCTTTTGAT | -0.0523 |

Each sequence was assayed against CBX5 in the same assay as above. Conditions: shRNA.

| Sequence | sensor-assay potency score (higher = more potent) |
| --- | --- |
| TTAGATTTGATGTCATCGGCAC | 0.364 |
| TTAGGAACATTAAATCACCACA | -0.835 |
| TAGATATTCCACTTGTCCCTTA | 0.296 |
| TATACTTTTTCATAAATTCAGA | -1.38 |
| TAAAATGCTATCACAATTTGTG | -0.0381 |
| TTTAGATTTGATGTCATCGGCA | -0.103 |
| TTAAATCACCACAGGAATCTGT | -0.0279 |
| TAAATTCAGAAATTAGCTCAGG | -0.159 |
| TCACATTAGCTTCTTTTGCAAG | -1.01 |
| TTTGATGTCATCGGCACTGTTT | -0.553 |
| TTACTTTCTGACTTCTCCCTGG | 0.106 |
| TTTTAGATTTGATGTCATCGGC | -0.344 |

What follows are sequences tested against CBX7 in the same assay as above. Conditions: shRNA.

| Sequence | sensor-assay potency score (higher = more potent) |
| --- | --- |
| ATACTCGACTTTACCCTTCCGC | -0.334 |
| TAGAGGAGAATGATAATGGTGG | 0.263 |
| TCCACTTCACCAGATACTCGAC | -1.35 |
| TCGATGGCTGTGGCTCTCCAGG | -1.84 |
| TAGTTCTTTGAAAGTGACCAGG | -0.792 |
| TACTCGACTTTACCCTTCCGCA | -1.36 |
| TCGTAGGCCATGACGAGGCGGG | -0.996 |
| TTCCGCACGCGCTTCTTCCGGA | -0.445 |
| ATACATCACACAACTTAGCAGA | -0.583 |
| TTTAACTCCCAGAACCAGCTGC | 0.312 |
| TTCTTTGAAAGTGACCAGGAAG | -1.2 |
| TGTACTTTGGGGGCCATCCTTT | -1.24 |
